# PriA SSB inh: K. pneumoniae PriA-SSBct interaction inhibition | inhibition, % at 33 µM | hit rate 0.6% among 430,000 | AlphaScreen SSBct-PriA binding, biotinylated peptide; in the data active means inhibition mostly above about 37%, no sharp cut-off; inactive means mostly below about 20%;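 further: plate controls were negative control peptide for no effect and reference peptide for full effect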
# PrPC surface inh: reduces human prion protein on the cell surface | P04156 | cell surface PrPC, TR-FRET read-out | inhibition, % at 13.8 µM | hit rate 0.43% among 370,000 | AID 720596; in the data active means inhibition above about 24%; further: 0% = median of the test wells and 100% = reference compound wells
# PrP 5UTR inh: inhibition of PrP 5' UTR reporter expression | hit rate 0.35% among 340,000 | inhibition, % (concentration not given with the values) | cell-based PrP 5' UTR mRNA reporter, plate reader; in the data active means inhibition above about 52%; further: 0 = median of the neutral control wells
# PfHsp40 rescue: rescue of PfHsp40-mediated yeast toxicity; S. cerevisiae expressing PfHsp40, growth rescue, ATP luminescence; growth rescue, % at 12.5 µM; hit rate 0.68% among 340,000; AID 504582; in the data active means growth rescue above about 28%, passing the limit was not always enough; inconclusive means no clear call, values can overlap the other calls;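 further: yeast W303a lacking pdr1 and pdr3 grown in galactose medium; growth measured after three days at 30 °C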
# MazEF act: increases E. coli MazEF RNase cleavage of RNA; P0AE70; FAM/BHQ RNA-DNA oligo cleavage fluorescence, 5 h; hit rate 0.32% among 350,000; AID 504720; activation, % at 20 µM; in the data active means activation above about 50%
# Target sequence (P0AE70 whole entry, looked up): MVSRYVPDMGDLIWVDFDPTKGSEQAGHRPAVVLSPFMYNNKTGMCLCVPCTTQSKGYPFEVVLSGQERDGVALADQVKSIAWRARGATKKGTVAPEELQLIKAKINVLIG
# An asterisk follows results filed as active; u = inconclusive; x = no result shown; ! = a repeat was not active. Rows were chosen to be rich in hits. Some 1.8% of all compounds tested hit in one or more screens of this group.
SMILES,PriA SSB inh,PrPC surface inh,PrP 5UTR inh,PfHsp40 rescue,MazEF act
S=C(NN=C(c1ccccc1)c1ccccn1)N(Cc1ccccn1)Cc1ccccn1,74.4*,13.4,8.9,135.0*,2.3
CCOC(=O)c1c(C)[nH]c(/C(C)=N/O)c1C,x,7.0,-5.2,0.8,-1.1
N#CCCN(C(=O)Nc1ccccc1)c1ccccc1,2.6,-6.0,-3.2,66.3*,11.3
COCCn1c(N)c(N(Cc2ccccc2)C(=O)C(C)Oc2ccc(Br)cc2)c(=O)[nH]c1=O (stereo not given),x,0.8,x,x,6.0
Oc1c(Cl)ccc2cccnc12,81.8*,x,x,x,x
COc1ccc2c(c1)c1nnc(-c3ccc(C)c(C)c3)c-1cn2Cc1ccccc1OC,-10.0,x,x,x,x
O=c1c2ccccc2nc(-c2ccc([N+](=O)[O-])cc2)n1O,-10.6,-6.1,-12.1,30.4*,7.1
COc1ccc([C@H]2CC(=O)C=C(c3cccc(NC(C)=O)c3)C2)cc1,-1.1,-12.4,-10.6,-0.5,-2.9
CC1=NN(C(N)=S)C(=O)C1N=Nc1cccc(Cl)c1C (stereo not given),15.5,-6.9,-52.9,104.1*,3.2
CCCCc1c(-c2ccccc2OC)ncn1Cc1ccc(OC)cc1,x,7.5,x,x,x
O=S(=O)(Nc1ccncc1)c1ccc(Cl)cc1,-11.3,2.8,-15.5,-1.8,0.4
O=C(NCc1cccc2ccccc12)N1CC[C@H](c2ccccc2)C1,-8.0,x,x,x,x
Cc1nc(-n2[nH]c3c(c2=O)CCCC3)[nH]c(=O)c1Cc1ccccc1,-0.4,10.1,9.0,52.2*,62.8*
CN(CC(=O)Nc1ccccc1Cl)CC(=O)c1c(N)n(Cc2ccccc2)c(=O)n(C)c1=O,-15.7,-7.8,x,2.6,66.5*
O=C(Nc1ccc(-c2nc3ccccc3s2)cc1)C1CCN(S(=O)(=O)c2ccc(Cl)s2)CC1,-15.0,x,x,x,x
CC(=NNC(=O)c1ccc(Cl)c(Cl)c1)c1ccccn1,-5.6,x,x,x,x
O=C(O)c1cccc(N2C(=O)/C(=C/c3ccc(SCc4ccc(Cl)cc4)o3)SC2=S)c1,-10.2,1.5,-26.1,2.5,573.5*
CCCN1CCCc2cc(CCNS(=O)(=O)Cc3ccc(F)cc3)ccc21,77.0*,x,x,x,x
CCCCCCSc1ccc([C@H]2N[C@@](CC(C)C)(C(=O)OC)[C@H]3C(=O)N(C)C(=O)[C@@H]23)cc1,-10.5,2.4,-12.8,46.6*,2.2
COC(=O)CCCC1=CC2=C(c3ccccc3)C(=O)C(C)(OC(=O)C3CCCC3)C(=O)C2=CN1CCc1c[nH]c2ccccc12 (stereo not given),1.3,-5.4,-15.9,-0.8,53.8*
Cc1onc(-c2ccccc2)c1C(=O)NNC(=O)c1ccccc1,-4.1,-2.0,-14.8,-0.5,2.9
NCC(O)COc1ccc2c(c1)OCO2 (stereo not given),46.0*!,-2.6,3.0,-0.1,-0.3
O=C(N/N=C(\c1ccccc1)c1ccccn1)c1ccccc1Cl,x,9.9,27.7,8.7,5.4
Cc1cc(C(=O)CSc2nncs2)c(C)n1-c1c(C)n(C)n(-c2ccccc2)c1=O,-1.2,-6.7,-18.8,-1.8,3.1
CCOC(=O)CSc1nc2cc(OC)ccc2cc1C#N,-9.7,0.8,-57.5,0.6,120.3*
SMILES,PriA SSB inh,PrPC surface inh,PrP 5UTR inh,PfHsp40 rescue,MazEF act
COc1cc(C2=NOC(C(=O)N3CCCc4ccccc43)C2)cc(OC)c1OC (stereo not given),0.9,-6.3,-8.3,0.2,0.1
CCCNC(=O)C(=O)NCCc1ccc2c(c1)CCCN2CCC,2.8,x,x,x,x
O=C1C(=O)N(CCCN2CCOCC2)C(c2ccc(F)cc2)/C1=C(/O)c1ccccc1 (stereo not given),x,1.8,-21.9,62.6*,-2.5
CCN(CC)CCN(C(=O)c1ccc2c(c1)CCCC2)c1nc2ccc(OC)cc2s1,46.0*!,-3.9,17.4,-0.6,0.3
C[C@H]1CCCN(S(=O)(=O)c2ccc(C(=O)Nc3nnc(Cc4cccs4)o3)cc2)C1,91.0*,x,x,x,x
Cc1ccccc1Oc1nc2c(c(=O)n(C)c(=O)n2C)n1C,8.1,1.8,-10.9,-0.6,1.0
COc1ccc(Nc2nc(CN3C(=O)CCC3=O)cs2)cc1F,1.0,x,x,x,x
O=C(Nc1ccccc1N1CCCCC1)c1cc(S(=O)(=O)N2CCOCC2)ccc1F,47.4*,0.1,-8.8,10.1,-6.8
NC(Cc1ccc(Cl)cc1)c1csc(Nc2nccc(C(F)(F)F)n2)n1 (stereo not given),x,-6.1,x,x,x
O=C(Nc1cccc(Cl)c1)N1CCC(CO)(CCOc2ccccc2)CC1,7.6,0.6,-9.5,0.1,-1.6
Cc1ccc(NC(=O)N(CCCN2CCOCC2)Cc2cccs2)cc1C,91.9*,-6.2,4.4,1.1,-17.1
O=C(Nc1cnc(-n2cccn2)nc1)c1cccc(C(F)(F)F)c1,-2.0,x,x,x,x
O=C(Nc1nc(-c2csc(NC(=O)c3ccc(S(=O)(=O)N4CCOCC4)cc3)n2)cs1)c1ccc(S(=O)(=O)N2CCOCC2)cc1,-9.0,x,x,x,x
CCCN1CCCc2cc(CCNC(=O)CCc3ccccc3)ccc21,61.8,x,x,x,x
O=C(CSc1cccc2cccnc12)N1CCCCCC1,101.8*,x,x,x,x
S=C(NCc1ccccc1)NC1CCCc2ccccc21 (stereo not given),-22.3,5.0,-24.6,35.8*,10.9
CCC(C(=O)Nc1c(C(=O)Nc2ccc([N+](=O)[O-])cc2)oc2ccccc12)c1ccccc1 (stereo not given),1.0,x,x,x,x
CC(C)C(=O)N1CCN(c2ccc([N+](=O)[O-])c(NC(C)c3ccccc3)c2)CC1 (stereo not given),48.5*,-14.8,-10.7,0.3,-1.4
Cc1cc(/C=C2\C(=O)NC(=O)N(Cc3ccccc3Cl)C2=O)c(C)n1-c1ccc(C(=O)O)cc1,-11.3,3.0,-27.9,0.5,59.1*
Oc1ccc(Nc2nc(Cl)nc(NCc3ccco3)n2)cc1,5.3,5.4,-5.0,-1.6,5.8
Ic1cccc2cccnc12,33.3,x,x,x,x
O=C(NC(=S)NCCN1CCOCC1)c1ccccc1,-1.9,-0.5,-4.3,-1.2,-2.7
O=C(CN1C(=O)COc2ccccc21)Nc1ccc(F)c(F)c1,13.8,x,x,x,x
COc1ccc(CN(C)C(=O)C2CCN(S(=O)(=O)c3cccs3)CC2)cc1F,4.2,-0.5,-11.3,68.6*,-6.8
CCOn1c(=O)c(-c2cc3ccccc3o2)[n+]([O-])c2ccccc21,-10.5,x,-55.1,5.9,740.7*
Cc1cc(Nc2ccccc2)nn1C(=O)c1ccc(Br)cc1,-8.8,4.4,-1.9,1.9,1.3
O=C(/C=C/NCc1cccnc1)c1ccc(-c2ccccc2)cc1,1.0,-3.3,-9.9,114.5*,-8.5
CCOC(=O)C(C)C(C)=NNc1ccc([N+](=O)[O-])cc1[N+](=O)[O-] (stereo not given),66.8*,x,x,x,x
CCS(=O)(=O)N1CCc2nc(-c3ccccc3)sc2C1,91.0*,-1.8,-57.5,-0.5,13.9

# Screening results (PubChem)
